High-throughput results (PubChem BioAssay)
Most compounds without a hit are left out; they make up all but 3.8% or so of the library.
697 NFkB inh = inhibitors of PMA/ionomycin-induced NF-kB reporter, 697 cells, primary screen, B-cell NF-kB inhibitor project, cell-based, luminescence, uHTS; AID 435022, 2010; inhibition, % at 4 µM; 0.33% of 330,000 active; 697 B-cell NF-kB luciferase reporter, 16 h; in the data active means inhibition above about 35%
Gli-Sufu block = Gli-Sufu pathway antagonists, primary screen, luciferase luminescence, Sufu-KO-LIGHT cells, uHTS. Sufu-KO-LIGHT fibroblasts, Gli luciferase reporter luminescence. inhibition, % at 5 µM. 0.74% of 340,000 active;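 active means inhibition above about 55%, limit read from the data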
Mdm2 MdmX PPI = inhibitors of human Mdm2-MdmX association, primary screen, cell-based, luminescence, split luciferase, SaOS-2, uHTS | 3% of 330,000 active | SaOS-2 split-luciferase Mdm2/MdmX complementation | inhibition, % at 8 µM;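 active means inhibition of at least 50% at 8 µM in the primary screen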
Target sequence (O15151 whole entry, looked up): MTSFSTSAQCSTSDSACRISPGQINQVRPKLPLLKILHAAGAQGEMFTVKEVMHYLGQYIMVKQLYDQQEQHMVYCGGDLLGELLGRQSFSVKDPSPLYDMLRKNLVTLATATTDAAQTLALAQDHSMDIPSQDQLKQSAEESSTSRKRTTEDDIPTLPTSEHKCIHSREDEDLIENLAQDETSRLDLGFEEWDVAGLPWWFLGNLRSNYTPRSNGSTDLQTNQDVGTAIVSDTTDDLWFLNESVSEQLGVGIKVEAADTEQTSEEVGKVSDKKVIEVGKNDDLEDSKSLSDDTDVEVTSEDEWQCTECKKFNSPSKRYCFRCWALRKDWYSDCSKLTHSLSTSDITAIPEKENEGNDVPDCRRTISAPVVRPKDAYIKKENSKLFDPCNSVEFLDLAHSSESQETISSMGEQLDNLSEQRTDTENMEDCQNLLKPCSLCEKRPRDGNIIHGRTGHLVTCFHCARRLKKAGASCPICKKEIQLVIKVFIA
Target sequence (Q00987 whole entry, looked up): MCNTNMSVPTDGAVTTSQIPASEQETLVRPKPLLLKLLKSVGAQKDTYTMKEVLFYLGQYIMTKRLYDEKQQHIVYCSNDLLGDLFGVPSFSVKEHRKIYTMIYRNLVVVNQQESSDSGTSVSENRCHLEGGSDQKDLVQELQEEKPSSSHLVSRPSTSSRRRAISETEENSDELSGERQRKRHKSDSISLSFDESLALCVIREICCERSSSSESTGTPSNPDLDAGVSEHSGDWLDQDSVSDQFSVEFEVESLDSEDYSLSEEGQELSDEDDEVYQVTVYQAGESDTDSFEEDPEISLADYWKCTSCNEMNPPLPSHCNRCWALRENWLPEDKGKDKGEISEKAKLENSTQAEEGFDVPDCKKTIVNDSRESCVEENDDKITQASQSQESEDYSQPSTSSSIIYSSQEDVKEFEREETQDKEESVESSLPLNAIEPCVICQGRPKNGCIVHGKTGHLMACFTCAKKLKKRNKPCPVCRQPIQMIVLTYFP
Jurkat NFkB inh = inhibitors of induced NF-kB luciferase reporter, primary screen, TCR NF-kB activation inhibitor project, cell-based, luminescence, uHTS | Jurkat, PMA/ionomycin-induced NF-kB luciferase reporter | inhibition, % at 4 µM | 0.53% of 330,000 active | AID 435003, 2010; in the data active means inhibition above about 50%
Shn3 inh set2 = reduction of Shn3 3'UTR firefly luciferase signal, primary screen, Schnurri-3 inhibitor project, cell-based, Clone20 osteoblasts, set 2 | Clone20 osteoblast Shn3 3'UTR firefly luciferase, 24 h | 0.52% of 360,000 active | inhibition, % at 12.5 µM | AID 588674, 2011;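 active means mean inhibition of at least 75% with every replicate also reaching 75%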
Mdm2-MdmX conf = Mdm2-MdmX complex disruptors, retested hits, confirmation, luminescence, single concentration; 55% of 10,000 active; AID 489028, 2010; inhibition, % at 8 µM; shares compounds with Mdm2 MdmX PPI; Mdm2-MdmX binding, luminescent assay; in the data active means inhibition above about 40%
Full FLuc ctr = full-length luciferase signal inhibition, confirmation, counter-screen for Mdm2/MdmX interaction inhibitor project, cell-based, single concentration, SaOS-2. AID 504607, 2011. shares compounds with Mdm2 MdmX PPI. inhibition, % at 8 µM. 77% of 6,200 active. SaOS-2 full-length luciferase counterscreen, luminescence;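 active means mean inhibition at 8 µM reaching about 37%, which flags the compound as non-specific, limit read from the data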;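 further: p53-null SaOS-2 cells with luciferase driven by a doxycycline-inducible promoter; compound on cells about two nights before reading with doxycycline added after day one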
Of the large screens only hits and unclear results are named; the others gave an inactive call (follow-up assays come after a bar, where shown).

COC(=O)c1ccccc1NC(=O)COC(=O)Cc1ccc(S(=O)(=O)N2CCOCC2)s1	none (no result: 697 NFkB inh, Mdm2 MdmX PPI, Jurkat NFkB inh)
COc1cc(C(=O)OCC(=O)N2CCC(Cc3ccccc3)CC2)cc(OC)c1OC	none
O=C(COC(=O)/C=C/C(=O)OCC(=O)NC12CC3CC(CC(C3)C1)C2)NC12CC3CC(CC(C3)C1)C2	Mdm2 MdmX PPI 93.5 | Mdm2-MdmX conf inactive | Full FLuc ctr 68.4
N/C(=N\c1nc(CSc2nc3ccccc3s2)cc(=O)[nH]1)Nc1ccc(F)cc1	Mdm2 MdmX PPI 57.4 | Mdm2-MdmX conf 46.1 | Full FLuc ctr 52.4
O=C(C1CCCO1)N1CCN(c2ccccn2)CC1 (centres undefined)	none
CCCCOC(=O)c1ccc(NC(=O)C(=O)NCc2ccco2)cc1	none
C/C(=N\NC(=O)C1CCCN(S(=O)(=O)c2ccccc2)C1)c1ccccn1 (centres undefined)	Mdm2 MdmX PPI 70.2 | Mdm2-MdmX conf 58.9 | Full FLuc ctr inactive
COc1cc(Nc2nc(-c3ccccc3)c3cc(C)ccc3n2)cc(OC)c1OC	Mdm2 MdmX PPI 56, Shn3 inh set2 84 | Mdm2-MdmX conf inactive
CC(NC(=O)Nc1nnc(C(F)(F)F)s1)(C(F)(F)F)C(F)(F)F	Mdm2 MdmX PPI 95 | Mdm2-MdmX conf 59 | Full FLuc ctr inactive
O=C(Nc1cc(Cl)ccc1Cl)P(=O)(O)c1ccccc1	none (no result: 697 NFkB inh, Mdm2 MdmX PPI, Jurkat NFkB inh)
OCc1ccc(O)c2ncccc12	Mdm2 MdmX PPI 86 | Mdm2-MdmX conf 82 | Full FLuc ctr 43
CC(C(=O)Nc1ccc2c(c1)OCCO2)N(C)CC(=O)Nc1ccccc1Br (centres undefined)	none
O=C(C1=C[C@@H](c2ccc(Br)cc2)C[C@@H](OCCCCO)O1)N1CCN(Cc2ccccc2)CC1	Mdm2 MdmX PPI 55 | Mdm2-MdmX conf 50 | Full FLuc ctr 66
COC1CCN(C(=O)C2CCC(=O)N(CCc3cccc(F)c3)C2)CC1 (centres undefined)	none
Cc1ccc2nc(NC(=O)C3CCN(C(=O)c4ccc(F)cc4)CC3)sc2c1	none
Cc1nc2ccc(NC(=O)c3nn(CC(C)C)c(=O)c4ccccc34)cc2s1	Mdm2 MdmX PPI 77 | Mdm2-MdmX conf 86 | Full FLuc ctr 51
CCN(CC(=O)Nc1c(F)cccc1F)C(=O)CSC(=S)N1CCCC1	none
O=C(c1cc2c(s1)CCCC2)N1CCN(CCO)CC1	none
CC(C)c1ccccc1NC(=O)COC(=O)COc1ccccc1[N+](=O)[O-]	none
CC(C)(C)c1ccc(C(=O)NCc2ccccc2)cc1	none
COc1ccc2ccccc2c1-c1sc(Nc2ccccc2)n[n+]1-c1ccc(F)cc1	Mdm2 MdmX PPI 76 | Mdm2-MdmX conf inactive
COc1ccc(NC(=O)c2ccc3c(c2)NC(=O)CS3)cc1S(=O)(=O)Nc1ccc(Br)cc1	Mdm2 MdmX PPI 69 | Mdm2-MdmX conf 77 | Full FLuc ctr 44
COc1ccccc1N=c1oc2c(OC)cccc2cc1C(=O)NCc1ccco1	Mdm2 MdmX PPI 51 | Mdm2-MdmX conf inactive
Cc1ccc(NC(=O)c2ccc(NCCCN3CCC(C)CC3)c([N+](=O)[O-])c2)cc1F	Mdm2 MdmX PPI 60.1 | Mdm2-MdmX conf 54.9 | Full FLuc ctr 46.8
CCOC(=O)N1CCN(S(=O)(=O)c2ccc(C(=O)Nc3sc4c(c3C(=O)OC)CCN(C)C4)cc2)CC1	Mdm2 MdmX PPI 100 | Mdm2-MdmX conf inactive
COc1ccc(/C=N/Nc2cc(C)nc3ccc(Br)cc23)cc1	Mdm2 MdmX PPI 98, Shn3 inh set2 93 | Mdm2-MdmX conf inactive
COc1ccccc1NC(=O)c1c(N=Cc2c(O)ccc3ccccc23)cnn1C	Mdm2 MdmX PPI 52 | Mdm2-MdmX conf inactive
Cc1ccc2nc(/N=C(\N)NC(=O)NC3CCCCC3)nc(C)c2c1	Mdm2 MdmX PPI 65 | Mdm2-MdmX conf 46 | Full FLuc ctr 57
CCOC(=O)c1nn(-c2ccc(Br)cc2)cc1C(=O)c1cccc2ccccc12	Mdm2 MdmX PPI 62 | Mdm2-MdmX conf inactive
CCOc1ccc(C(=O)NC(=S)Nc2cc(C)ccn2)cc1[N+](=O)[O-]	none
Cc1c(/C=N/Nc2nc3ccccc3[nH]2)c2ccccc2n1C	Mdm2 MdmX PPI 92.7 | Mdm2-MdmX conf 48.0 | Full FLuc ctr 71.1
COC(=O)c1cc(C(=O)N2CCc3ccccc32)cc([N+](=O)[O-])c1	none
COc1ccc(NC(=O)CSc2nc3c([nH]c4ccccc43)c(=O)n2C)c(OC)c1	Mdm2 MdmX PPI 60 | Mdm2-MdmX conf inactive
Cc1ccc(S(=O)(=O)c2nc(S(C)(=O)=O)sc2N2CCC(C)CC2)cc1	Mdm2 MdmX PPI 53.5 | Mdm2-MdmX conf inactive
Cc1ccc(Nc2ncnc(Cl)c2N)cc1	none (no result: 697 NFkB inh, Mdm2 MdmX PPI, Jurkat NFkB inh)
COc1cccc(CN(C)C(=O)c2cc(-c3cccs3)nc3ccccc23)c1	Mdm2 MdmX PPI 58 | Mdm2-MdmX conf 43 | Full FLuc ctr 61
COc1ccc(/C=C/C(=O)N(C)CC(=O)Nc2cccc(F)c2)cc1S(=O)(=O)N1CCCCC1	Mdm2 MdmX PPI 51.7 | Mdm2-MdmX conf 55.4 | Full FLuc ctr 68.7
Cc1nn(-c2ccccc2Cl)c2sc(C(=O)Nc3nnc(C4CC4)s3)cc12	Mdm2 MdmX PPI 74 | Mdm2-MdmX conf inactive
N#CC(C(=O)Nc1cccc(Cl)c1)=C1Nc2ccccc2N1	none
O=C(Cc1ccc(Cl)cc1)NNC(=O)C1CC=CCC1C(=O)O (centres undefined)	none (no result: Gli-Sufu block)
COc1cccc(N2CC(NS(=O)(=O)c3ccc4ccccc4c3)CC2=O)c1 (centres undefined)	none
CCOc1ccc(NC(=O)Cn2nnc(C(=O)NCc3ccc4c(c3)OCO4)c2N)cc1	Mdm2 MdmX PPI 52 | Mdm2-MdmX conf inactive
COc1ccccc1N1CCN(Cc2cc(=O)c(OCC#N)co2)CC1	none
CC1CCN(c2nc3c(c(=O)[nH]c(=O)n3C)n2CC(C)CSc2nnnn2-c2ccccc2)CC1 (centres undefined)	none
CCn1cc([N+](=O)[O-])c(C(=O)N2N=C(c3ccc(Cl)c(Cl)c3)CC2c2ccccc2O)n1 (centres undefined)	Mdm2 MdmX PPI 71 | Mdm2-MdmX conf 42 | Full FLuc ctr 71
CN(c1ccccc1)S(=O)(=O)c1ccc(C(=O)NCc2ccccc2F)cc1	none
COc1ccc(N2CC(C)Cn3c2nc2c3c(=O)n(Cc3ccccc3)c(=O)n2C)c(OC)c1 (centres undefined)	none
CCN1C(=O)[C@H]2[C@@H](c3ccc(C)cc3)N[C@]3(CCCN(Cc4cccn4C)C3=O)[C@H]2C1=O	none (no result: 697 NFkB inh, Gli-Sufu block, Mdm2 MdmX PPI, Jurkat NFkB inh)
O=C(C[C@H]1C[C@H](C(=O)N2CCCCC2)[C@@]2(CCc3ccccc3)c3[nH]c4ccc(Cl)cc4c3CCN2C1=O)NCCCn1ccnc1	none (no result: Jurkat NFkB inh)
